This passage reports inhibition results from PubChem BioAssay AID951 (NMMLSC, 2007).

About 140 (0.074%) of roughly 190,000 compounds were called active. No stated cut-off is given here; in the data, active means inhibition above about 40%. The full list was thinned out, with actives kept by preference.

What is called inhibition is the relative decrease from the control value, in per cent.

Chain of Bcl-2-like protein 10 (Homo sapiens) (Q9HD36 whole entry, looked up): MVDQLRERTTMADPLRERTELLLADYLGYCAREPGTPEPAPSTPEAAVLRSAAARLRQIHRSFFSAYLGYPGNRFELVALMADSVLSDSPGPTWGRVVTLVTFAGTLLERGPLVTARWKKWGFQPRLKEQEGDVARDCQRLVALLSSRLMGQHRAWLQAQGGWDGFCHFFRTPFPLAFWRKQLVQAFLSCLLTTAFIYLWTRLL

The experiment concerns the target Bcl-2-like protein 10 (Homo sapiens) (UniProt Q9HD36). Nature of the experiment: inhibitors of Bim-Bcl-B binding, primary screen, biochemical, multiplexed, human Bcl-2 family (AID 951).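 Further: 0% = tracer peptide without compound and 100% = reference inhibitor peptide.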 The conditions noted are these: bead-based flow cytometry, Bim peptide-Bcl-B binding; at 10 µM; active compounds read high. (In general: A flow cytometer gives signals particle by particle.)
Take `CCOc1cc2[nH]c(=O)n(Cc3ccc(C(=O)NCCCN4CCCC4=O)cc3)c(=O)c2cc1OCC`: the inhibition was -6% (inactive).
Consider `CCc1c(SCCC(=O)O)nc2ccccc2c1C`, for which the inhibition is -7% (inactive).
The value for `CC(=O)NS(=O)(=O)c1ccc(NC(=S)NC(=O)C(C)(C)C)cc1` was -4% (inactive); that for `COc1ccc(-n2cc(CNC3CCOCC3)c(-c3cccc(F)c3)n2)cc1` was -5% (inactive).
As for `O=C(Nn1cnc2ccccc2c1=O)c1ccc([N+](=O)[O-])cc1Cl`, the inhibition was 0% (inactive).
As for `CCCCN1C(=O)c2ccc(C(=O)Nc3ccc(S(=O)(=O)N(C)C)cc3)cc2C1=O`, the figure is 0% (inactive).
As for `COc1cc(NC(=O)c2ccc3c(c2)OCO3)ccc1NC(=O)c1cccs1`, the figure is 2% (inactive).
The value for `Cc1cc(Cl)c(S(=O)(=O)Nc2ccc3c(c2)OCCO3)cc1OCC(N)=O` was -2% (inactive).
`COc1ccc(Cl)cc1N(CC(=O)N1CCCCC1)S(C)(=O)=O`: the inhibition was -5% (inactive).
The value for `CN1CCN(c2ccc(S(=O)(=O)N3CCCCC3)cc2NC(=O)Cc2ccccc2F)CC1` was -4% (inactive).
Consider `CCOC(=O)c1sc2nc(C)nc(Nc3ccc(OC)c(OC)c3)c2c1C`, for which the inhibition is 2% (inactive).
As for `CCOc1ccccc1/C=N/NC(=O)CNC(=O)COc1ccccc1`, the figure is 74% (active).
Regarding `Cc1ccccc1NCC(=O)N/N=C\c1ccc([N+](=O)[O-])s1`, the inhibition was -3% (inactive).
As for `CCOCC(=O)Nc1ncc(S(=O)(=O)c2ccc([N+](=O)[O-])cc2)s1`, the figure is 3% (inactive); as for `CSCc1cc(N2CCOCC2)nc(SCc2ccc(Cl)cc2Cl)n1`, -11% (inactive).
The value for `COc1ccc(Br)cc1C(=O)Nc1cccc(C)c1C` was -7% (inactive); that for `Cc1cc(C(=O)N/N=C/c2ccc(O)c([N+](=O)[O-])c2)c(C)n1-c1ccc(F)cc1` was 10% (inactive).
As for `N=C1C(c2nc3ccccc3[nH]2)=C(O)CN1NC(=O)c1c[nH]c2ccccc12`, the figure is -2% (inactive); as for `CC(OC(=O)CNS(=O)(=O)/C=C/c1ccccc1)C(=O)Nc1ccc(S(=O)(=O)N2CCCC2)cc1` (centres undefined), -8% (inactive).
Turning to `Cc1ccc(C2=NN(C(=O)CSc3nc(N)cc(N)n3)C(c3ccco3)C2)cc1` (centres undefined), the inhibition is -27% (inactive).
`Cc1cccc(NC(=S)N2CCCC(c3nc4ccccc4[nH]3)C2)c1` (centres undefined): the inhibition is -14% (inactive).
The value for `CC(C)NC(=O)c1ccc(Cl)cc1Cl` was -2% (inactive).
In the case of `COC(=O)c1onc(-c2c(OC)cc(OC)cc2OC)c1C(=O)OC`, the inhibition is -1% (inactive).
On to `Cc1cc(N2CCOCC2)nc2ccc(NC(=S)N3CCN(Cc4ccccc4)CC3)cc12`, for which the inhibition is -4% (inactive).
As for `COc1ccc(C(CC(=O)Nc2ccc(C)cc2)NC(=O)C(F)(F)F)cc1` (centres undefined), the figure is -9% (inactive).
As for `NC(=O)Cn1nc([N+](=O)[O-])nc1Oc1ccc(Br)cc1`, the figure is -1% (inactive); as for `O=C(CN1C(=O)NC2(CCCCCC2)C1=O)NCc1cccs1`, -1% (inactive).
The value for `CN1CCN(C(=O)CCc2ncc(C(F)(F)F)cc2Cl)CC1` was -8% (inactive).
In the case of `CN(C)N(C)C(=O)C(O)(c1ccccc1)c1ccccc1`, the inhibition was -2% (inactive).
The value for `CCOC(=O)c1oc2c(CN3CCN(CCO)CC3)c(O)c(CC)cc2c(=O)c1-c1nc2ccccc2s1` was 0% (inactive); that for `Cc1cc(Cl)ccc1OCc1nc(-c2ccncc2)no1` was -5% (inactive); that for `Cc1ccccc1-n1nc(SCC(=O)O)sc1=S` was 43% (active).
The value for `COc1cccc(C2c3[nH]c4ccccc4c3CCN2Cc2cccc(C)n2)c1` (centres undefined) was -3% (inactive); that for `Cc1ccc(C(=O)N/C(=C/c2cccnc2)C(=O)O)cc1` was -7% (inactive).
The value for `CC(=O)NC(CC(=O)O)c1ccc(F)cc1` (centres undefined) was -4% (inactive).
For the molecule `O=C(NNC(=S)NCCCN1CCOCC1)c1ccncc1`, the inhibition was -2% (inactive).
The value for `O=C(COC(=O)[C@H](Cc1ccccc1)NC(=O)c1cccs1)Nc1cc(F)ccc1F` was -14% (inactive); that for `CCOC(=O)C1(C)NC(c2ccco2)C2C(=O)N(c3ccccc3)C(=O)C21` (centres undefined) was -1% (inactive).
The value for `O=C(COC(=O)CNC(=O)c1ccccc1F)NCC(F)(F)F` was -5% (inactive).
Regarding `CC(NC(=O)c1cccc2ccccc12)c1ccc2c(c1)CCCC2` (centres undefined), the inhibition was 6% (inactive).
As for `COc1ccc(C(=O)NCC(=O)N/N=C/c2ccc([N+](=O)[O-])s2)cc1OC`, the figure is -2% (inactive); as for `Cc1ccc(CC2CC(=O)N(c3nc(C)cc(C)n3)C2=O)cc1` (centres undefined), -1% (inactive); as for `CCOc1ccc2nc(NC(=O)c3cc([N+](=O)[O-])ccc3N3CCOCC3)sc2c1`, -3% (inactive).
The value for `COc1ccccc1C1CC(=O)n2c(nc(-c3ccccc3)c2-c2ccccc2)S1` (centres undefined) was -4% (inactive); that for `CSCCC(NC(=O)COc1ccccc1)C(=O)Nc1ccc(C)cc1` (centres undefined) was -6% (inactive).
As for `Cc1ccc(S(=O)(=O)NNC(=O)Nc2cccc3ccccc23)cc1`, the figure is 0% (inactive); as for `CS(=O)(=O)c1ccc2nc(NC(=O)c3ccc(Cl)nc3)sc2c1`, -2% (inactive); as for `COC(=O)C1CCN(C(=O)c2cc(=O)[nH]c3ccccc23)CC1`, -1% (inactive).
`CC(C)(C)NC(=O)NC(=O)CN1CCC(Cc2ccccc2)CC1`: the inhibition was -1% (inactive).
As for `CC(=O)c1ccccc1NC(=O)CC1(CC(=O)O)CCCCC1`, the figure is -1% (inactive); as for `O=C(N/N=C/c1cc2c(cc1Br)OCO2)C1COc2ccccc2O1` (centres undefined), 1% (inactive).
As for `Cc1ccc2nc(Nc3ncc4c(n3)CC(C)(C)CC4=O)nc(C)c2c1`, the figure is -1% (inactive).
As for `CCn1cc(C(=O)NCCCN2CCCCCC2)c(=O)c2cc(S(=O)(=O)N3CCc4ccccc4C3)ccc21`, the figure is -12% (inactive); as for `OCCC1CN(Cc2cccn2-c2nccs2)CCN1CCc1ccccc1` (centres undefined), -1% (inactive); as for `COc1ccc(/C=C2\SC(=S)N(CC(=O)NNC(=O)c3ccncc3)C2=O)cc1`, -1% (inactive).
Turning to `CC(C)(C)c1nnc(N/N=C/c2ccc(O)cc2)n(N)c1=O`, the inhibition is -7% (inactive).
For the molecule `O=C(CCC(=O)c1cccs1)NC1CCCCCC1`, the inhibition was -1% (inactive).
The value for `Cc1c(C(=O)NC(=S)NCc2cccnc2)oc2ccccc12` was -9% (inactive).
As for `O=C(Nc1ccc2c(c1)CCC2)c1ccc(Br)s1`, the figure is 0% (inactive); as for `CCN(CC)P(=O)(Nc1ccc(SC(F)F)cc1)c1ccc(N(C)C)cc1NC(=O)c1ccco1` (centres undefined), 1% (inactive).
The value for `O=C(CNC(c1ccccc1)c1ccccc1)Nc1ccc(F)cc1` was -8% (inactive); that for `O=C(CC(NC(=O)c1ccccc1)c1ccccc1)Nc1ccc(F)c(F)c1` (centres undefined) was -6% (inactive).
For the molecule `O=C(c1ccc(Cl)c([N+](=O)[O-])c1)N1CCN(c2ccccc2)CC1`, the inhibition was -4% (inactive).
As for `O=C(NC1CCCCC1)C1CCCN(S(=O)(=O)c2ccc(Br)s2)C1` (centres undefined), the figure is -6% (inactive); as for `O=C(CCC1CCCN(Cc2ccc(O)c(Cl)c2)C1)NCc1ccccc1F` (centres undefined), -1% (inactive).
As for `CC1CCc2sc(C(=O)N/N=C/C3CCCCC3)cc2C1` (centres undefined), the figure is -6% (inactive); as for `COc1ccc(N(C(=O)c2ccc(C)cc2)S(=O)(=O)c2cccs2)cc1`, -6% (inactive); as for `Cc1ccc(C)c(NC(=O)CSc2nc3c(oc4ccccc43)c(=O)n2-c2ccccc2)c1`, -6% (inactive).
The value for `COc1ccc(C2CC(c3ccccc3)=NN2C(=O)COC(=O)COc2ccccc2)cc1` (centres undefined) was -5% (inactive); that for `O=C(O)/C=C/c1ccc(S(=O)(=O)N2CCCCCC2)cc1` was 0% (inactive); that for `OC(COCc1ccco1)CN1CCN(c2ccccc2)CC1` (centres undefined) was -4% (inactive).
For the molecule `NC(=O)C[n+]1cccc(C(N)=O)c1`, the inhibition was -1% (inactive).
The value for `CCOc1cc(NC(=O)CCl)c(OCC)cc1NC(C)=O` was -4% (inactive); that for `CC1(C)CC(N(Cc2ccccc2)C(=O)Cc2ccccc2)CCO1` (centres undefined) was -3% (inactive).
The value for `COc1ccc2c(c1)CC[C@@H]1[C@@H]2CC[C@]2(C)C(=O)CC[C@@H]12` was -3% (inactive); that for `CCC(CC)C(=O)N1CCN(c2cccc(C)c2C)CC1` was 0% (inactive).
For `CC(Cc1cccs1)NC(=O)c1cccc(Cl)c1` (centres undefined), the inhibition was -4% (inactive).
As for `CC(C)NC(=O)/C(C#N)=C\c1ccc(N(C)C)c(Br)c1`, the figure is -2% (inactive); as for `CCOC(=O)N/N=C/c1cccnc1`, -4% (inactive); as for `Cn1c(SCC(=O)NC2CCCCC2)nnc1-c1ccc(N)cc1`, -4% (inactive).
The value for `CCOc1ccc(NC(=O)CN(C)CC(=O)NC(C)c2ccccc2)cc1OCC` (centres undefined) was -4% (inactive).
The value for `C=CCc1ccccc1OCC(=O)N/N=C/c1ccccc1OCC` was -9% (inactive).
`O=C(O)CC1S/C(=N\N=C/c2ccccc2O)N(c2ccc(O)cc2)C1=O` (centres undefined): the inhibition was -5% (inactive).
The value for `CSc1ccc(/C=N/N2CCN(Cc3ccccc3Cl)CC2)cc1` was -8% (inactive); that for `S=c1nc(C23CC4CC(CC(C4)C2)C3)nc2sccn12` was 2% (inactive).
The value for `CSCc1cc(N(C)C)nc(SCc2ccc(Cl)cc2Cl)n1` was 69% (active); that for `CCCn1nc(C(=O)Nc2ccc3nc(C)sc3c2)c2ccccc2c1=O` was -7% (inactive); that for `CCCN(CCC)c1c([N+](=O)[O-])c(=O)oc2ccccc12` was 32% (inactive).
The value for `O=[N+]([O-])c1ccc(N/N=C2/CCCCC2c2ccccn2)c([N+](=O)[O-])c1` (centres undefined) was -11% (inactive); that for `C[C@@H]1CC[C@]2(O[C@@H](CCO)C[C@H](O)[C@H]2O)O1` was -5% (inactive); that for `Cc1cc(C)n(-c2ccc3nncn3n2)n1` was 2% (inactive).
For the molecule `OCCNCCOc1ccc(Cl)c(Cl)c1`, the inhibition was -5% (inactive).
As for `CC(C)(C)C(=O)NC(NC(=S)Nc1ccc(S(N)(=O)=O)cc1)C(Cl)(Cl)Cl` (centres undefined), the figure is 49% (active); as for `CCOc1cc(NC(=S)NCCCOC)c(OCC)cc1NC(=O)c1ccco1`, -11% (inactive); as for `C=CCn1c(CCNC(=O)c2ccccc2F)nnc1SCC(=O)Nc1ccc(OC)cc1`, 0% (inactive).
Take `COc1ccc(C2OCC3(CO2)SC(=O)NC3=O)cc1OC` (centres undefined): the inhibition was -1% (inactive).
For `N#CCSc1nn(-c2ccc(F)cc2)c(=S)s1`, the inhibition is -7% (inactive).
Take `COC(C(=O)NCc1ccccc1C)c1ccccc1` (centres undefined): the inhibition was -11% (inactive).
With `C=CCn1c(SCC(N)=O)nnc1-c1cc2c(s1)CCC(CC)C2` (centres undefined), the inhibition is -12% (inactive).
